Screens: PubChem, several laboratories
Rows were chosen to be rich in hits. Some 1.6% of all compounds tested hit in one or more screens of this group.
Myeloid diff MLP: compounds promoting myeloid differentiation | 360,000 compounds, 1% hits | AID 624256 | ER-HoxA9 myeloid progenitors, lysozyme-GFP differentiation, flow cytometry | calls only at 10 µM;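 active = normalized GFP-positive differentiation at or above the plate's own cutoff, the solvent-only control mean plus 3 SD; inconclusive = no clear call, values can overlap the other calls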;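 note: cells exposed to compound for four days before flow analysis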
RAD54 inh: RAD54 (human) branch migration inhibition. 360,000 compounds, 0.14% hits. RAD54 Holliday junction branch migration, FAM/BHQ fluorescence. Q92698. inhibition, % at 10.4 µM;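 active = mean normalized replicate activity at least 40 and at least half of replicates scoring 40 or more; inconclusive = only one of the two criteria met; inactive = mean below 40 and under half of replicates reaching 40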;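 note: 0% = median of neutral control wells and 100% = median of positive control wells; inhibitors cause a drop in the FAM fluorescence signal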
Target sequence (Q92698 whole entry, looked up): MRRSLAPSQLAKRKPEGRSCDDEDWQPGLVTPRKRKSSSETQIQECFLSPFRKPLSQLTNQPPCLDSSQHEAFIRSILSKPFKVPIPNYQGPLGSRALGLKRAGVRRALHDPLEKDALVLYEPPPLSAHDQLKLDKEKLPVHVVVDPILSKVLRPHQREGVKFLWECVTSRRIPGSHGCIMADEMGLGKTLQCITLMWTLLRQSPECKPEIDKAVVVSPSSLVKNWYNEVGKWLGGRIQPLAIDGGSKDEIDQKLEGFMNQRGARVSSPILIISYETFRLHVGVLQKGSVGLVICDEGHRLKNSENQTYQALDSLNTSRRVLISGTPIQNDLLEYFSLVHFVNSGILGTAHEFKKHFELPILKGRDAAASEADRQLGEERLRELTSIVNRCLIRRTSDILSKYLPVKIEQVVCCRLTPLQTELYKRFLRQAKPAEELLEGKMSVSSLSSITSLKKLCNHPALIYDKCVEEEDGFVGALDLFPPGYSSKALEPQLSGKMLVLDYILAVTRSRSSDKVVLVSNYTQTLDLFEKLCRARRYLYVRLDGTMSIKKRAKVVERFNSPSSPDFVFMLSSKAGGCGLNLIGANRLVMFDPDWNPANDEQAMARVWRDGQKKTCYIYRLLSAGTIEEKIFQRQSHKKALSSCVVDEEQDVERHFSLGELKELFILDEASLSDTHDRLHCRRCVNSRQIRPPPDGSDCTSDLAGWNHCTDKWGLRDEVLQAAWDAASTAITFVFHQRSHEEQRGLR
N-glyco inh: N-linked glycosylation inhibition; 360,000 compounds, 0.23% hits; reporter increase, % at 12.5 µM; AID 588692; D54 ERlucT glycosylation luciferase reporter, 24 h; percent of 100 nM tunicamycin response;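 active = mean luciferase reporter signal, scaled so untreated is 0 and the glycosylation-blocking control 100, at or above a set limit in every replicate; inconclusive = mean reaches the limit but not every replicate does; inactive = mean below the limit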;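 note: luciferase carries N-glycosylation sites so blocking glycosylation raises the light; 0% = median of neutral control wells and 100% = median of 100 nM tunicamycin wells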
ABCB6 inh MLPCN: blocks the human ABCB6 transporter. Q9NP58. AID 602162. 360,000 compounds, 0.19% hits. fluorescence ratio to DMSO, % at 10 µM. K562-ABCB6 porphyrin accumulation, flow cytometry, 1 h; stronger effect = lower value;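 active = fluorescence ratio to DMSO below 75%, the collection mean minus 3 SD; inconclusive = too few cells collected in the well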;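 note: signal is porphyrin accumulated inside mitochondria; 100% equals median channel fluorescence of DMSO control wells; lower ratio means ABCB6 inhibition with less porphyrin fluorescence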
Vif imaging: HIV Vif inhibition; HEK293T cells, Vif self-association by quenched fluorescence, imaging, 24 h; inhibition, % at 7.49 µM; 340,000 compounds, 0.35% hits; AID 602346; in the data active = inhibition above about 50%, passing the limit was not always enough; inconclusive = no clear call, values can overlap the other calls; inactive = below about 31%
Starred values were filed as active, the others as inactive; i = inactive; u = inconclusive; x = no result given; + = active, no number.

SMILES	Myeloid diff MLP	RAD54 inh	N-glyco inh	ABCB6 inh MLPCN	Vif imaging
Cc1noc(/C=C/c2ccccn2)c1[N+](=O)[O-]	+	-1	-3	98	18
CCCCCCC(=O)N(O)C1CC(=O)N(c2ccc(F)cc2)C1=O (stereo unspecified)	i	-6	78*	104	39
O=C(CSc1nnc(CNc2ccc(F)cc2)o1)c1ccccc1	i	x	1	100	62*
Cc1noc(C)c1S(=O)(=O)Nc1cccc2c1O[C@H](CN(C)Cc1ccc(C(=O)Nc3ccccc3N)cc1)[C@H](C)CN([C@@H](C)CO)C2=O	x	-1	x	x	x
COCCN(C(=O)CSc1nc2ccc(Cl)cc2[nH]1)c1c(N)n(Cc2ccccc2)c(=O)[nH]c1=O	i	5	1	100	-1
CC(=NCc1cccc(Cl)c1)c1nc(-c2ccco2)oc1O	+	-1	2	96	1
COc1ccc2cc(C)c3nnc(SCC(=O)Nc4nc(-c5ccc(F)cc5)cs4)n3c2c1	i	x	38*	90	-2
CCN(CC)S(=O)(=O)c1cccc(C(=O)N/N=C/c2ccc([N+](=O)[O-])o2)c1	i	x	51*	96	-3
CN(C)CCNc1cccc2sc3ccc(O)cc3c(=O)c12	u	x	107*	108	2
COc1ccc(-c2cc(N)n(S(=O)(=O)c3c(F)c(F)c(F)c(F)c3F)n2)cc1OC	u	-18	4	98	59*
Cc1ccnc2nc(C(=O)Nc3cc(Cl)ccc3N3CCOCC3)nn12	i	6	41*	92	-5
COc1ccc(S(=O)(=O)N2C[C@@H](O)COC[C@H]3O[C@H](CC(=O)NCCCN4CCOCC4)CC[C@@H]32)cc1	x	1	x	x	x
Cc1nc([N+](=O)[O-])c(Sc2nc3ccccc3[nH]2)n1Cc1ccccc1	i	-2	19	97	8
Fc1ccccc1CNc1cc(Cl)cc(Cl)c1	i	3	1	95	119*
COc1ccc(-c2oc3ccc(N4CCOCC4)cc3c2C#Cc2ccc(N)cc2)cc1	+	6	-7	106	i
COc1ccccc1N1CCN(C(=O)C(C)NC(=O)c2ccco2)CC1 (stereo unspecified)	i	2	4	97	1
CCCn1c(=N)c(C(=O)NC2CCCC2)cc2c(=O)n3cccc(C)c3nc21	i	9	6	102	2
CCc1nc2ccc(C(=O)NCCc3c[nH]c4ccccc34)cn2c1N(C=O)CCC(C)C	i	9	64*	95	0
Cc1ccc(CC(=O)O/N=C(\N)c2ccncc2)cc1	+	9	0	100	-8
COCCNC(=O)NC(=O)CSc1nc(C)c(C)c(C)n1	+	0	0	97	-3
Oc1ccc(Br)cc1C=Nc1ccc2c3c(cccc13)CC2	+	x	-3	113	i
CO[C@H]1CN(C)C(=O)c2ccc(NC(=O)C3CC3)cc2OC[C@H](C)N(C(=O)c2ccccn2)C[C@H]1C	x	-1	x	x	x
CCn1nnnc1SCC(=O)N1CCc2ccccc21	i	3	0	89	1
O=C(CC1CCCC1)N1CCN(S(=O)(=O)c2ccccc2)CC1	+	-8	-2	122	21
CCN(CC)C(=O)c1nc[nH]c1C(=O)O[C@@H](C)c1ccccc1	i	-10	3	100	-1
SMILES	Myeloid diff MLP	RAD54 inh	N-glyco inh	ABCB6 inh MLPCN	Vif imaging
Cc1cc2oc(C(=O)NCC(c3ccco3)N3CCCC3)c(C)c2cc1C (stereo unspecified)	i	4	-1	91	-5
O=C(Nc1ccc2c(c1)nc1n2CCOC1)c1ccccc1	i	16	0	100	58*
C[C@H](CO)N1C[C@H](C)[C@@H](CN(C)CC2CCCCC2)OCCCC[C@H](C)Oc2ccc(N(C)C)cc2C1=O	x	-39	x	x	x
CC(C)(C)OC(=O)[C@H](Cc1ccccc1)NC(=O)c1nc[nH]c1C(=O)N1CCc2ccccc2C1	i	-3	33*	87	5
CC(C)[C@H](NC(=O)c1ccccc1F)C(=O)OCC(=O)Nc1sccc1C(N)=O	i	-4	2	92	12
Nc1c(C(=O)c2ccccc2)sc2snc(SCC(=O)c3ccccc3)c12	+	x	10	200	5
CCCCn1c(-c2nonc2NC(=O)c2ccccc2Cl)nc2ccccc21	+	1	-13	94	3
CCOC(=O)c1ccc(NC(=O)c2sc3nc4n(c(=O)c3c2C)CCC4)cc1	u	-5	-2	97	-5
CCn1c2ccccc2c2cc(NC(=O)c3cccc(OC)c3OC)ccc21	+	x	7	98	-17
CCn1c2ccccc2c2cc(NC(=O)CNCc3ccccc3OC)ccc21	x	-6	29*	102	4
COc1cc2c(C#N)c(N3CCN(c4ccccc4OC)CC3)nc(N)c2c(N)n1	x	-3	7	106	-30
O=C(C[C@@H]1CC[C@@H](NC(=O)c2ccc3c(c2)OCO3)[C@H](CO)O1)NC1Cc2ccccc2C1	x	-4	x	x	x
Cc1ccc(OCC(=O)Nc2ccc3c4c(cccc24)CC3)c(C)c1	+	x	2	113	3
Cc1cccc(N2C(N)=NC(N)=NC23CCCCC3)c1	+	-3	0	87	x
COc1ccc(CCNC(=O)c2c(C)nn(CC(C)C)c2Cl)cc1	i	-1	4	87	-5
COc1ccc(N2CCN(C(=O)c3ccc(S(=O)(=O)N4CCCC4)cc3)CC2)cc1	i	1	1	97	3
CCN1CCN(CCCNC(=O)c2ccc(/C=C3/Oc4ccccc4N(Cc4cccc(C)c4)C3=O)cc2)CC1	i	5	-1	102	-1
COCC(=O)Nc1ccc2c(c1)[C@H]1C[C@@H](CC(=O)NCc3ccc(Cl)cc3)O[C@@H](CO)[C@H]1O2	x	4	x	x	x
O=C(C[C@@H]1C[C@H]2c3cc(NS(=O)(=O)c4ccccc4)ccc3O[C@H]2[C@H](CO)O1)NCC1CC1	x	2	x	x	x
CN(C)CCCN(C(=O)c1cccs1)c1nc(-c2ccccc2)cs1	+	6	-5	100	-20
CCOC(=O)c1cccc(Nc2nc(-c3cccnc3)nc3ccccc23)c1	+	6	1	98	-14
O=C(C[C@H]1CC[C@@H]2[C@H](COC[C@@H](O)CN2Cc2cccc(C(F)(F)F)c2)O1)NCCc1ccccc1	x	-6	x	x	x
Cc1nc(Cc2nnc(SCC(=O)N3CCN(c4ccc(O)cc4)CC3)o2)cs1	+	-12	3	97	3
COc1ccc(NC(=O)N(C)C[C@H]2OCCCC[C@H](C)Oc3ccc(NC(=O)Nc4cccc5ccccc45)cc3C(=O)N([C@H](C)CO)C[C@H]2C)cc1	x	-6	x	x	x
CCC(C)N1C(=O)/C(=C/c2c(NCCCOC(C)C)nc3c(C)cccn3c2=O)SC1=S (stereo unspecified)	+	-22	-6	i	i
C[C@H](CO)N1C[C@H](C)[C@@H](CN(C)CC2CCCCC2)OCCCC[C@H](C)Oc2ccc(NC(=O)C3CCCCC3)cc2C1=O	x	5	x	x	x
O=C1NC[C@@H](c2ccccc2)OC(=O)[C@@H](Cc2ccc(F)cc2)CC/C=C/C[C@H]1CC(=O)N(CCO)Cc1ccccc1	u	4	5	100	-4
O=C(C[C@H]1CC[C@H]2[C@@H](COC[C@H](O)CN2C(=O)Nc2ccc(Cl)c(Cl)c2)O1)NCc1ccc(F)cc1	x	1	x	x	x
COc1ccccc1C(=O)Nc1ccnn1C1CCN(C/C=C/c2ccc(F)cc2)CC1	+	-1	3	102	-4
